Source: the supplement of paper PMC8975748
Structures can show the parent of a compound that is named as a salt.

tested on: Saccharomyces cerevisiae BY4741 SeMeCo community; assay: z-score of subpopulation abundance vs DMSO median, subpopulation auxotrophic for LUM; higher = larger share of this subpopulation than in DMSO controls; details: 10 µM; 24 h; SM minimal medium; subpopulation (auxotrophy): LUM
Description: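 Fluorescent four-plasmid SeMeCo (self-establishing metabolically cooperating S. cerevisiae BY4741 community; plasmids pH-mRuby2, pL-mWasabi, pU-eCFP, pM-TagRFP657) was grown 24 h in minimal SM medium with each Selleck FDA-approved drug at 10 µM in 384-well plates. Cells were fixed and imaged by high-content confocal microscopy. For each auxotrophic subpopulation (and the prototroph), a z-score gives the deviation from the DMSO vehicle-control population median.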

Row | SMILES | z-score of subpopulation abundance
1 | CC(NC(C)(C)C)C(=O)c1cccc(Cl)c1 (centres undefined) [Amfebutamone (Bupropion) HCl] | -0.86
2 | CN(C)C(=O)Oc1ccc[n+](C)c1 [Pyridostigmine Bromide] | -0.35
3 | C[N+](C)(C)CCCCCCCCCC[N+](C)(C)C [Decamethonium Bromide] | 0.08
4 | CN[C@@H]1[C@@H](O)[C@@H](O[C@@H]2[C@@H](O)[C@H](O[C@H]3O[C@H]([C@@H](C)O)[C@@H](O)[C@H](O)[C@H]3N)[C@@H](N)C[C@H]2N)OC[C@]1(C)O [Geneticin (G418 Sulfate)] | -0.36
5 | COc1cc2c(cc1OC)C1CC(=O)C(CC(C)C)CN1CC2 (centres undefined) [Tetrabenazine (Xenazine)] | 0.67
6 | CN(C)C(=O)Oc1cccc([N+](C)(C)C)c1 [Neostigmine Bromide] | 0.02
7 | C[C@H]1O[C@H](O[C@H]2[C@H](O)[C@@H](O)[C@@H](O)[C@H](O)[C@@H]2O)[C@@H](N)C[C@@H]1NC(=N)C(=O)O [Kasugamycin hydrochloride] | 0.34
8 | O=[N+]([O-])C(Br)(CO)CO [Bronopol] | -0.07
9 | NCCc1c[nH]c2ccc(O)cc12 [Serotonin HCl] | -0.88
10 | C=C(C)[C@H]1Cc2c(ccc3c2O[C@@H]2COc4cc(OC)c(OC)cc4[C@@H]2C3=O)O1 [Rotenone (Barbasco)] | -0.01
11 | CC[N+](C)(CC)CCOC(=O)C(O)(c1ccccc1)c1ccccc1 [Methylbenactyzine Bromide] | -1.06
12 | CCN(C)C(=O)Oc1cccc([C@H](C)N(C)C)c1 [Rivastigmine Tartrate] | -0.01
13 | C=CC[C@]1(O)CC[C@H]2[C@@H]3CCC4=CC(=O)CCC4=C3C=C[C@@]21C [Altrenogest] | -0.14
14 | O=c1cccc2n1C[C@@H]1CNC[C@H]2C1 [Cytisine] | -0.47
15 | C#C[C@]1(O)C=C[C@H]2[C@@H]3CCC4=CC(=O)CC[C@@H]4[C@H]3CC[C@@]21CC [Gestodene] | 0.24
16 | CCN(CC)CCOC(=O)C(O)(c1ccccc1)c1ccccc1 [Benactyzine hydrochloride] | -0.06
17 | COc1ccc(C(CN(C)C)C2(O)CCCCC2)cc1 (centres undefined) [Venlafaxine] | 0

Row | SMILES | z-score of subpopulation abundance
18 | C[CH2][Hg][S]c1ccccc1C(=O)[O-].[Na+] [Thimerosal] | 21
19 | CC(=O)O[C@H]1C[C@@H]2CC[C@@H]3[C@H](CC[C@@]4(C)[C@H]3C[C@H]([N+]3(C)CCCCC3)[C@@H]4OC(C)=O)[C@@]2(C)C[C@@H]1[N+]1(C)CCCCC1 [Pancuronium dibromide] | -0.96
20 | O=c1[nH]c2ccccc2n1CCCN1CCC(n2c(=O)[nH]c3cc(Cl)ccc32)CC1 [Domperidone] | -0.33
21 | C[N+]1(C)[C@@H]2C[C@@H](OC(=O)[C@H](CO)c3ccccc3)C[C@H]1[C@@H]1O[C@@H]12 [Methscopolamine] | 0.43
22 | N#Cc1nn(-c2c(Cl)cc(C(F)(F)F)cc2Cl)c(N)c1[S+]([O-])C(F)(F)F (centres undefined) [Fipronil] | -0.72
23 | CCCN1C[C@H](CSC)C[C@@H]2c3cccc4[nH]cc(c34)C[C@H]21 [Pergolide Mesylate] | -0.65
24 | Cn1cc(C2=C(c3cn(C4CCN(Cc5ccccn5)CC4)c4ccccc34)C(=O)NC2=O)c2ccccc21 | -0.2
25 | CN(C)[C@@H]1C(=O)C(C(N)=O)=C(O)[C@@]2(O)C(=O)C3=C(O)c4c(O)cccc4[C@@](C)(O)[C@H]3[C@H](O)[C@@H]12 [Oxytetracycline (Terramycin)] | 0.18
26 | C=CN1CCCC1=O.II [Povidone iodine] | 0.83
27 | C[C@@H]1O[C@@H](O[C@H]2C[C@@H](O)[C@]3(CO)[C@H]4[C@H](O)C[C@]5(C)[C@@H](C6=CC(=O)OC6)CC[C@]5(O)[C@@H]4CC[C@]3(O)C2)[C@H](O)[C@H](O)[C@H]1O [Ouabain] | -0.83
28 | CC(C)N(CCC(C(N)=O)(c1ccccc1)c1ccccn1)C(C)C (centres undefined) [Disopyramide] | 0.92
29 | CCOC(=O)Nc1ccc(NCc2ccc(F)cc2)cc1N [Retigabine] | -0.25
30 | C=C[C@H]1CN2CC[C@H]1C[C@H]2[C@H](O)c1ccnc2ccccc12 [Cinchonidine] | 0.19
31 | CN1[C@@H]2C[C@@H](OC(=O)[C@H](CO)c3ccccc3)C[C@H]1[C@@H]1O[C@@H]12 [Scopolamine HBr] | -0.9
32 | CCN1CC2(OC(=O)c3ccccc3NC(C)=O)CCC(OC)C34C1C(CC23)C1(O)CC(OC)C2CC4C1(O)C2OC (centres undefined) [Lappaconitine] | 0.98
33 | NC(=O)CN1CCCC1=O [Piracetam] | 2.09
34 | NCC(O)c1ccc(O)cc1 (racemic) [(+,-)-Octopamine HCl] | 0.58
